CHT block: human CHT choline transport inhibition; Q9GZV3; CHT-expressing cells, membrane potential dye, choline response; active compounds read low; B-score at 10 µM; actives 0.86% (n = 310,000);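 active means B-score over 3 SD under the library average, and starting fluorescence ratio not unusually high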;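 further: choline stimulus applied at its EC90 after an EC20 pre-addition; B-score computed on integrated fluorescence ratio after choline addition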
TMEM16A inh: mouse TMEM16A channel inhibition, primary screen; actives 1.2% (n = 310,000); HEK293 TMEM16A/YFP iodide influx fluorescence, ionomycin; normalized B-score (activity score, 25-100; higher = stronger inhibition) at 10 µM;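 active means ratio plate-corrected score three or more library SD toward inhibition, starting fluorescence score within five deviations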;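 further: score derived from kinetic fluorescence span divided by baseline fluorescence per well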
CHT allo act: human CHT allosteric activation; Q9GZV3; CHT-expressing cells, membrane potential dye, choline EC20; active compounds read high; LV-AA mutant CHT in HEK293 cells; B-score at 10 µM; actives 0.49% (n = 310,000);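 active means initial fluorescence not abnormally high and integrated response B-score, plate-corrected, over 3 SD above library mean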
TMEM16A act: activates or potentiates the mouse TMEM16A chloride channel | HEK293 TMEM16A/YFP-H148Q/I152L, iodide quench fluorescence; active compounds read low | Q8BHY3 | B-score at 10 µM | actives 0.3% (n = 340,000);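 active means fluorescence-ratio B-score plate-corrected deviation score at least 3 library SD below zero, with starting fluorescence score within 5 deviations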;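 further: channel opened by trigger with iodide after compound preincubation; score built on the fluorescence ratio of max minus min over baseline; more negative score means more quench and so TMEM16A activation or potentiation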
Of the large screens only hits and unclear results are named; the others gave an inactive call. An excerpt weighted towards active compounds, which were near 2.3% of everything screened.

Cc1ccc(SCCC(=O)OCC(=O)Nc2ccc(S(N)(=O)=O)cc2)cc1	TMEM16A act -4.9
CC(Sc1nnnn1-c1ccccc1)C(=O)NC1CCCC1 (configuration not stated)	none (no result: CHT block, TMEM16A inh, CHT allo act)
Cc1cc(C(=O)OCC(=O)N(C)c2ccccc2)c(C)o1	none (no result: CHT block, TMEM16A inh, CHT allo act)
CN(C(=O)COc1ccccc1C(=O)NCCOc1ccccc1)c1ccccc1	TMEM16A inh 25
CCOC(=O)/C=C/S(=O)(=O)c1ccc(NC(C)=O)cc1	CHT block -5.46
Cc1nc(SC(C)C(=O)NC2CCCC2)c2ccccc2n1 (configuration not stated)	TMEM16A act -31 (no result: CHT block, TMEM16A inh, CHT allo act)
Clc1ccc(-c2ccnc(Oc3cc(Cl)ccc3Cl)n2)cc1	TMEM16A inh 25
CSc1ccc(/C=C/C(=O)NC(=O)c2ccccc2O)cc1	TMEM16A inh 25
CCN(CC)S(=O)(=O)c1ccc(Oc2ccccc2OC)cc1	none
CCCCOC(=O)c1ccc(NC(=O)C(=O)NCC2CCCO2)cc1 (configuration not stated)	none
Cc1ccc(NC(=O)CC(C)S(=O)(=O)c2ccc3c(c2)NC(=O)CO3)c(Cl)c1 (configuration not stated)	none
COc1ccc(C(=O)Nc2ccc(C)cn2)c(OC)c1	TMEM16A inh 100
O=C(O)CC1SC(=O)N(CC(=O)c2ccccc2)C1=O (configuration not stated)	none
COc1ccc(N2CCN(C(=O)c3ccc(-c4nc5ccccc5s4)o3)CC2)cc1	TMEM16A act -28.3 (no result: CHT block, TMEM16A inh, CHT allo act)
CCCc1ccc(C(=O)CN2C(=O)C(=O)N(C3CCCC3)C2=O)cc1	none (no result: CHT block, TMEM16A inh, CHT allo act)
CCOC(=O)C1CCN(c2ccccc2CN2CCN(c3ccccc3OCC)CC2)CC1	none
Oc1ccccc1C1Nc2cccc3cccc(c23)N1	none
COc1ccc(OC)c(C(c2nnnn2CCc2ccccc2)N2CCN(c3ccccc3)CC2)c1 (configuration not stated)	TMEM16A act -8.48
CSC(=Nc1ccccc1)N=C(SCc1ccccc1)N(C)C	TMEM16A act -12.6 (no result: CHT block, TMEM16A inh, CHT allo act)
C=CC(C)(C)c1c(O)c(CC=C(C)C)c(O)c2c(=O)c3ccc(O)c(O)c3oc12	TMEM16A inh 100
O=C(Nc1cccc(Cl)c1N1CCCC1)c1ccc(Br)o1	TMEM16A inh 25
O=C(CN1CCCC1)Nc1ccc(OCc2ccccc2)cc1	none
O=C(CNc1ccccc1F)Nc1cccc(S(=O)(=O)N2CCCCC2)c1	none (no result: CHT block, TMEM16A inh, CHT allo act)
Cc1ccc(NC(=O)C(NC2CCCc3ccccc32)c2ccccc2)c([N+](=O)[O-])c1 (configuration not stated)	TMEM16A act -5.78
CCCCCCN1C2=NCCN2c2ccccc21	none
O=C(COC(=O)Cn1cnc2ccccc2c1=O)Nc1ccccc1OC(F)F	none (no result: CHT block, TMEM16A inh, CHT allo act)
O=[N+]([O-])c1ccc(NN=Cc2cccc3ccccc23)cc1	none (no result: CHT block, TMEM16A inh, CHT allo act)
CCOC(=O)C1CCN(Cc2cc(=O)oc3c(C)c(C)ccc23)CC1	none
Cc1ccc(SCc2c(C#N)c3ccccc3n2C)cc1	TMEM16A inh 25
Cc1cccc(C)c1NC(=O)Cn1cc(C=O)c2ccccc21	none
CN(C)C1=NCCN1CCC1CCCCC1	none
O=c1[nH]c2ccccc2nc1/C=C/c1ccccc1	none
COc1cc(/C=C2\SC(=O)N(CCNC(=O)c3c(C)noc3C)C2=O)cc(OC)c1OC	none (no result: CHT block, TMEM16A inh, CHT allo act)
CCOc1ccc(S(=O)(=O)NC(C)(C)C)cc1-c1nc2c(C(C)(C)C)nn(C)c2c(=O)[nH]1	TMEM16A act -14
C#CCOCCOCCOCCNc1nc(N2CCN(C(=O)CCCCCCCCCCNC(=O)[C@H]([C@@H](C)CC)n3cc(CCCCN=C(N)N)nn3)CC2)nc(N2CCN(C(=O)CCCCCCCCCCNC(=O)[C@H](CCCN=C(N)N)n3cc(C[C@@H](C)CC)nn3)CC2)n1	TMEM16A inh 25 (no result: TMEM16A act)
O=C(NC(=S)Nc1ccc(F)c(Cl)c1)C1CC1	none
CCOC(=O)C(C)On1c(-c2cccc(Cl)c2)nc2ccc([N+](=O)[O-])cc21 (configuration not stated)	TMEM16A inh 100
CCC(=O)N1CCc2cc(Br)cc(S(=O)(=O)N3CCCCC3CC)c21 (configuration not stated)	none
COc1cccc(/C=C2\SC(=O)N(CC(=O)NCCCn3ccnc3)C2=O)c1	none
Cc1ccccc1CC(=O)Nc1cccc(S(=O)(=O)N2CCCC2)c1	none (no result: CHT block, TMEM16A inh, CHT allo act)
CC(C)Cn1c(SC(C)C(=O)NCC2CCCO2)nc2ccc(Cl)cc2c1=O (configuration not stated)	TMEM16A act -25.1 (no result: CHT block, TMEM16A inh, CHT allo act)
Cc1ccc(-c2nc(CSCC(=O)N3CCN(c4ccccn4)CC3)c(C)o2)cc1	TMEM16A inh 25
O=C(CN1CCCCC1)NCC(=O)Nc1ccc(F)c(F)c1F	none (no result: CHT block, TMEM16A inh, CHT allo act)
C/C(=C\c1cc2ccccc2o1)C1Nc2cccc3cccc(c23)N1	TMEM16A act -18 (no result: CHT block, TMEM16A inh, CHT allo act)

Bioassay records (PubChem)
